Test results reported in paper PMC11062922 (Nature Chemical Biology, 2023).

Tests used:
Design in all cases: species or system human, MV4-11 + K-562 + COLO205 + SK-N-BE2 + OVCAR-8
Conditions in all cases: read-out: apparent Kd; compound concentrations:100 nM and 1000 nM (sheet 'Samples'); n = 1
[1] = system: ADCK1
[2] = system: AKT1
[3] = system: ATR
[4] = system: AURKA
[5] = system: BTK
[6] = system: CDK9
[7] = system: CLK1
[8] = system: CLK4
[9] = system: CSNK1A1
[10] = system: CSNK1E
[11] = system: CSNK1G1
[12] = system: CSNK1G3
[13] = system: DDX3X;DDX3Y
[14] = system: EPHB3
[15] = system: GRK6
[16] = system: HSP90B1
[17] = system: LYN
[18] = system: MAP2K1
[19] = system: MAP2K2
[20] = system: MAPK1
[21] = system: MAPK3
[22] = system: MCM5
[23] = system: MET
[24] = system: OPA1
[25] = system: PHKG2
[26] = system: PI4KA
[27] = system: PI4KB
[28] = system: PIK3CA
[29] = system: PIK3CB
[30] = system: PIM1
[31] = system: PIM3
[32] = system: PRKACA
[33] = system: PRKDC
[34] = system: RAB14
[35] = system: RAB5C
[36] = system: RPS6KA3
[37] = system: RPS6KA6
[38] = system: SKIV2L2
[39] = system: SLC25A5
[40] = system: T1, T10
T1 construct: gene NAT10

[41] = system: TBK1
[42] = system: TEC
[43] = system: ULK3
[44] = system: VDAC3

Cc1cnc(Nc2ccc(F)cc2Cl)nc1-c1c[nH]c(C(=O)N[C@H](CO)c2cccc(Cl)c2)c1 [Vertex11e]
potency estimated from few doses [1]: 1210 nM
potency estimated from few doses [2]: 1200 nM
potency estimated from few doses [3]: 890 nM
potency estimated from few doses [4]: 745 nM
potency estimated from few doses [5]: 880 nM
potency estimated from few doses [6]: 1810 nM
potency estimated from few doses [7]: 1150 nM
potency estimated from few doses [8]: 1250 nM
potency estimated from few doses [9]: 969 nM
potency estimated from few doses [10]: 1220 nM
potency estimated from few doses [11]: 2060 nM
potency estimated from few doses [12]: 1230 nM
potency estimated from few doses [13]: 1220 nM
potency estimated from few doses [14]: 2330 nM
potency estimated from few doses [15]: 1290 nM
potency estimated from few doses [16]: 1070 nM
potency estimated from few doses [17]: 1320 nM
potency estimated from few doses [18]: 1350 nM
potency estimated from few doses [19]: 1430 nM
potency estimated from few doses [20]: 44.9 nM
potency estimated from few doses [21]: 77.8 nM
potency estimated from few doses [22]: 1270 nM
potency estimated from few doses [23]: 2320 nM
potency estimated from few doses [24]: 802 nM
potency estimated from few doses [25]: 2480 nM
potency estimated from few doses [26]: 1380 nM
potency estimated from few doses [27]: 59.2 nM
potency estimated from few doses [28]: 142 nM
potency estimated from few doses [29]: 851 nM
potency estimated from few doses [30]: 939 nM
potency estimated from few doses [31]: 340 nM
potency estimated from few doses [32]: 1860 nM
potency estimated from few doses [33]: 723 nM
potency estimated from few doses [34]: 655 nM
potency estimated from few doses [35]: 1330 nM
potency estimated from few doses [36]: 1540 nM
potency estimated from few doses [37]: 628 nM
potency estimated from few doses [38]: 1590 nM
potency estimated from few doses [39]: 1450 nM
potency estimated from few doses [40]: 952 nM
potency estimated from few doses [41]: 1290 nM
potency estimated from few doses [42]: 1320 nM
potency estimated from few doses [43]: 1530 nM
potency estimated from few doses [44]: 1380 nM
